Results reported in PubChem BioAssay AID588463 (National Center for Advancing Translational Sciences (NCATS), 2011).
Hit rate of the full screen: of about 1,200 compounds, about 15 (1%) were called active. Where a call stands in place of a potency, no number is given. Inconclusive results (about 7%) are left out. The call rests on the fitted dose curve; in most records, active means well fitted activation curve with a large enough effect; inconclusive means small, poorly fitted or top-dose-only effect; inactive means flat fitted curve, though single readings scatter. Many of the other results were omitted from the sample, so actives are more common in it than they were.

biological target: Beta-2 adrenergic receptor (Homo sapiens) (UniProt P07550); test: qHTS assay of beta-arrestin-biased ligands of beta2-adrenergic receptor: Hit Validation; details: cell-based beta-arrestin recruitment to beta2AR; Potency: activation; series mostly up to 46.1 µM
Sequence (P07550 whole entry, looked up): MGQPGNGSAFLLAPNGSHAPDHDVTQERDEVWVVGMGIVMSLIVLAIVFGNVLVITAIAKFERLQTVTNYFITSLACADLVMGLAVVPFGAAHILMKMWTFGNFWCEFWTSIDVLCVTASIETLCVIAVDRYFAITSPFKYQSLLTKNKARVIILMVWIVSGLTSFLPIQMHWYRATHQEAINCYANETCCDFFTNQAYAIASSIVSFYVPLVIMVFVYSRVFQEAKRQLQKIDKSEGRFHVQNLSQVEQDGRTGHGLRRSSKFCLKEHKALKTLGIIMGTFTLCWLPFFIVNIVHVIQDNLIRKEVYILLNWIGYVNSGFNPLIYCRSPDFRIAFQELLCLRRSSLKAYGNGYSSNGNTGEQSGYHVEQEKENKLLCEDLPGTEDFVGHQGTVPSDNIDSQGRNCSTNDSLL
Description: The concept of biased agonism is an emerging concept of molecular pharmacology which proposes that seven transmembrane receptors (7TMRs) or G protein-coupled receptors (GPCRs), exist in multiple signaling conformations and complexes and that ligands (either agonists or antagonists) can induce signaling biased responses for distinct signal transduction cascades.
Furthermore, accumulating evidence over the last decade has drawn attention to a novel function of beta-arrestins as signal transducers that scaffold various signaling molecules upon activation of 7TMRs. […] This beta-arrestin-biased signaling presumably leads to distinct physiological outcomes from those by G protein activation.
Additionally, the active receptor conformations which […] on this beta-arrestin signaling are likely different from those activating G protein signaling
The goal of this screening project will be to discover and optimize novel beta-arrestin-biased ligands for beta2-AR signaling. A luminescent cell-based assay for beta2-AR-mediated agonism, known as the Tango assay, has been validated in which ligand binding of a recombinant beta2-AR and subsequent recruitment of a recombinant beta-arrestin lead to the release of the transcriptional activator tTA, which upregulates transcription of a tTA-responsive luciferase gene.
NIH Molecular Libraries Probe Production Network [MLPCN]
NIH Chemical Genomics Center [NCGC]
PI: Bryan Roth (UNC) and Bob Lefkowitz (Duke)
NCGC Assay Protocol Summary:
Tango cells were dispensed into white, solid, tissue-culture-treated 1536-well plates at 1500 cells/well in DMEM, containing 1% fetal bovine serum (FBS). Then, 23 nL of compounds or DMSO were delivered to each well using a pin tool. Plates were incubated at 37 degrees C, 5% CO2 for 18 hr. Then 2.5 uL luminescent substrate mix (in-house prepared: 150 mM Tris-Cl, pH 7.6, 3 mM MgCl2, 1% Triton X-100, 5 mM DTT, 0.5 mM CoA, 0.15 mM ATP, 0.44 mM D-luciferin, final concentrations) was added to each well. Plates were then incubated for 15 minutes at room temperature, and subsequently measured on a ViewLux plate reader for luminescent signal using a clear filter with a 10 second exposure and 2x binning. The %Activity was determined from the corrected luminescence values.
Concentration-response curves were fitted to the signals arising from the resulting luminescence. The concentration-effect curves were then classified based on curve quality (r2), response magnitude and degree of measured activity, and compounds were subsequently categorized based on their curve class.
Keywords: biased agonism, beta2-AR, beta-arrestin, GPCR, 7TMR, Tango, luminescence, MLSMR, MLPCN, NIH Roadmap, qHTS, NCGC
Potency means the concentration at half of the fitted maximal effect.

| SMILES | Potency |
| --- | --- |
| CCCCC(=O)/C=C/n1c(=S)oc2ccccc21 | inactive |
| NC(=S)n1[nH]c(-c2ccc([N+](=O)[O-])cc2)c(N=Nc2cccc([N+](=O)[O-])c2)c1=O | inactive |
| FC(F)(F)c1cc(Nc2ccccc2)nc(-c2ccccn2)n1 | inactive |
| Cc1nc2ccc(NC(=O)CS(=O)(=O)c3ccccc3)cc2s1 | inactive |
| O=C(NCCN1CCOCC1)c1ccccc1Cl | inactive |
| Cn1cccc1C(=O)NC(=O)CSc1cccc[n+]1[O-] | inactive |
| CC(=O)Oc1ccc2cc(-c3ccccc3)c(=O)oc2c1 | inactive |
| C=C(C)c1cccc(C(C)(C)NC(=O)NC(c2ccccc2)c2ccc(OC)cc2)c1 (stereo not drawn) | inactive |
| Cc1cc(=O)n2cccc(O)c2n1 | inactive |
| CCOc1ccccc1N=Nc1c(C)[nH]n(C(N)=S)c1=O | inactive |
| CC(=O)c1ccc(N2CCN(C(=O)C3CCCN(S(=O)(=O)c4c(C)[nH]c(=O)[nH]c4=O)C3)CC2)cc1 (stereo not drawn) | inactive |
| CCCCc1nnc(NC(=O)c2ccccc2OCc2c(C)noc2C)s1 | inactive |
| Cc1ccc(CN2CCSCC2)c(C)c1 | inactive |
| CCOC(=O)C(Sc1cc(-c2ccccc2)nc2ncnn12)C(C)=O (stereo not drawn) | inactive |
| COc1ccc(C2=NN(C(=O)/C=C/c3ccccc3)C(c3ccccc3)C2)c(OC(C)=O)c1 (stereo not drawn) | inactive |
| COc1ccc(/C=N/OC/C(O)=C(\C#N)c2nc3ccccc3[nH]2)cc1OC | inactive |
| Cc1ccccc1OCC(=O)N/N=C/c1sc(=O)n(Cc2cccc(C(=O)O)c2)c1Cl | inactive |
| Cc1oc(-c2ccccc2Cl)nc1CN1CCCCC1c1cccnc1 (stereo not drawn) | inactive |
| O=[N+]([O-])c1ccc(/C=C2\CCC(C3=CCCC3)=C2N2CCOCC2)cc1 | inactive |
| COc1ccc(C2CC(c3ccccc3)=NN2C(=O)COC(=O)c2cccc(N)c2)cc1 (stereo not drawn) | inactive |
| CCN(C(=O)Cn1c(Cl)nc2c1c(=O)n(C)c(=O)n2C)C1CCCCC1 | inactive |
| CCNC(=S)N/N=C/c1cccs1 | inactive |
| CC(=O)N1CCN(CC(=O)c2ccc(Br)cc2)CC1 | inactive |

| SMILES | Potency |
| --- | --- |
| COc1ccc(CNc2nc(SCC(=O)NCc3ccco3)nc3ccccc23)cc1 | inactive |
| CCCn1c(-c2ccc(F)cc2)n[nH]c1=S | inactive |
| COc1ccc(NC(=S)NC(=O)c2ccc(Br)o2)cc1 | inactive |
| Cc1cccc(N=C2NC(=O)/C(=C/c3cccs3)S2)c1 | inactive |
| CCC(=O)Nc1cccc(-c2nnc(SCC(=O)c3ccccc3)n2C)c1 | inactive |
| CC(=O)c1sc(Nc2nc3ccc(F)cc3s2)nc1C | inactive |
| CCN1C(=O)C(CC(=O)Nc2ccc(OC)cc2)N(CCN2CCOCC2)C1=S (stereo not drawn) | inactive |
| CN(C)NC(=S)Nc1ccc(Cl)cc1 | inactive |
| Cc1ccc2c(c1)C(=O)N1[C@H]3c4ccccc4OC[C@@H]3[C@H](c3ccccc3)[C@]1(C)C(=O)N2 | inactive |
| Cc1cccc(NC(=S)N=Nc2c(O)n(CN3CCOCC3)c3ccccc23)c1C | inactive |
| CCC(Sc1nc2ccsc2c(=O)n1-c1ccc(Cl)c(C)c1)C(=O)NCc1ccco1 (stereo not drawn) | inactive |
| O=C(N/N=C/c1ccc(-c2ccccc2[N+](=O)[O-])o1)[C@H]1C[C@@H]1c1ccccc1 | inactive |
| Cc1cccc(NC(=S)NC2CCCC2)n1 | inactive |
| O=C(CNc1cccc(Cl)c1)c1ccc(Br)cc1 | inactive |
| Cc1nc(COC(=O)c2ccc(S(=O)(=O)N3CCCC3)cc2)cs1 | inactive |
| CCC1(C)Cc2ccccc2C(=S)N1 (stereo not drawn) | inactive |
| CCOc1cccc(N)c1 | inactive |
| COC(=O)CSc1ccc2nnc(-c3ccc(OC)c(OC)c3)n2n1 | inactive |
| Cc1cccc(-n2ncc3c(Nc4c(C)n(C)n(-c5ccccc5)c4=O)ncnc32)c1 | inactive |
| O=C(Nc1cnccn1)c1ccc(Cl)cc1 | inactive |
| C/C(=N\NC(=S)NCc1ccccc1)c1ccc2ccccc2c1OC(F)F | inactive |
| COc1ccc(-c2cn3cccnc3n2)cc1F | inactive |
| C/C(CS(=O)(=O)c1ccc(Cl)c(Cl)c1)=N/NC(N)=S | inactive |

| SMILES | Potency |
| --- | --- |
| CCOC(=O)c1sc(NC(=O)CSc2nnc(C(C)C)n2C)nc1C | inactive |
| Cc1nn(-c2ccccc2)c(C)c1/C=N/NC(=O)CSc1nnc(SCc2ccccc2Cl)s1 | inactive |
| COc1ccc(NC(=S)Nc2ccccn2)c(OC)c1 | inactive |
| CCOc1ccc(/C=N/NC(=S)NC2CC3CCC2C3)cc1 (stereo not drawn) | inactive |
| CCN(CC)CCCNC(=O)CCC(=O)NNc1nc2ccccc2c2nc(C)nn12 | inactive |
| COc1ccc(C(=O)C2CCCN(Cc3cnc(N4CCCC4)s3)C2)cc1OC (stereo not drawn) | inactive |
| CCOC(=O)c1cccc(NC(=O)c2cncc(Br)c2)c1 | inactive |
| COc1ccccc1CN1C[C@@H]2C[C@@H](c3ccc4nsnc4c3)N3CCC[C@@]23C1=O | inactive |
| O=C(NC(=S)N1CCCCCC1)c1ccccc1Cl | inactive |
| Fc1ccccc1NC(=S)Nn1cnnc1 | inactive |
| CC(C)NS(=O)(=O)c1ccc(NC(=O)C(C)Oc2ccc(C(=O)c3ccccc3)cc2)cc1 (stereo not drawn) | inactive |
| O=C(CSc1cccc[n+]1[O-])c1cc2ccccc2o1 | inactive |
| COc1ccc(CN2CCCC(C(=O)c3ccc(Cl)cc3)C2)cc1Cn1cccn1 (stereo not drawn) | inactive |
| CS(=O)(=O)Nc1ccc(-c2cn3cccnc3n2)cc1 | inactive |
| COc1ccc2nc(NC(=S)N(C)C)sc2c1 | inactive |
| COc1cc(-c2nc(-c3ccccc3)c(-c3cc([N+](=O)[O-])ccc3C)[nH]2)cc(OC)c1OC | inactive |
| Cc1noc(/C=C/c2ccco2)c1S(=O)(=O)N1CCC(C(=O)N2CCc3ccccc3C2)CC1 | inactive |
| CC1S/C(=N/N=C2CCCCC2)NC1=O (stereo not drawn) | inactive |
| CN=C(c1ccc(C)cc1)n1c(=S)nc(-c2ccc(C)cc2)n(C)c1=S | inactive |
| S=c1nc2ccccc2c2nc(-c3ccccc3)[nH]n12 | inactive |
| O=C(c1cccs1)N1N=C(c2ccccc2)CC1c1ccc(O)cc1 (stereo not drawn) | inactive |
| C/C(CCC1CC(C)(C)OC1=O)=N\NC(N)=S (stereo not drawn) | inactive |
| CC1CCCN(C(=O)Cn2nnc(-c3ccc(F)cc3)n2)C1 (stereo not drawn) | inactive |

| SMILES | Potency |
| --- | --- |
| CC(C)(O)C(=O)NN(C(=O)c1ccccc1)c1ccc2ccccc2c1 | inactive |
| Cc1ccc(S(=O)(=O)N(CC(=O)N/N=C/c2ccco2)c2cc(Cl)cc(Cl)c2)cc1 | inactive |
| O=C(N/N=C/c1cccs1)c1cncc(Br)c1 | inactive |
| COc1ccc(OCCCC(=O)Nc2nc(-c3ccccn3)cs2)cc1 | inactive |
| O=c1[nH]c(CSc2ccccn2)nc2c1cnn2-c1ccccc1 | inactive |
| CCC(NC(C)C)C(O)c1ccc(O)c2[nH]c(=O)ccc12 (stereo not drawn) | 0.0164 µM (active) |
| COC(=O)N1C(=O)[C@@](c2ccc(OC)cc2)(C(C)C)N1C(=O)OC | inactive |
| CCOC(=O)c1c(C)[nH]c(N=Nc2ccc(C)cc2C)c1C | inactive |
| CCOC(=O)n1c(=O)oc2cc(S(=O)(=O)N3CCCCC3)ccc21 | inactive |
| COc1ccc(NC(=O)c2cc3c(-c4ccc(OC)c(OC)c4)nn(C)c3s2)cc1OC | inactive |
| CNc1cc(C)nc(-n2nc(C)cc2C)n1 | inactive |
| O=C(OCC1CC(c2ccccc2)=NO1)c1ccco1 (stereo not drawn) | inactive |
| S=C(N/N=C/c1ccco1)NC1CC2CCC1C2 (stereo not drawn) | inactive |
| Clc1cccc(Cl)c1C1Nc2cccc3cccc(c23)N1 | inactive |
| COc1ccc2c(c1)c(=O)c(C(=O)c1ccccc1)cn2Cc1ccc(C)cc1 | inactive |
| COc1ccc(OC)c(CNC(=O)CCCc2cn(C)c3ccccc23)c1 | inactive |
| C/C(=N\NC(=S)NCCc1ccccc1)c1ccc(Cl)cc1Cl | inactive |
| O=C(O)CCC(=O)N1N=C(c2ccccc2)CC1c1ccc2nccnc2c1 (stereo not drawn) | inactive |
| O=C(N/N=C\C=C\c1ccco1)C1COc2ccccc2O1 (stereo not drawn) | inactive |
| COc1cccc(NC(=S)N/N=C2\CC(C)(C)Oc3ccc(O)cc32)c1 | inactive |
| Cc1cc(/C=N/NC(N)=S)c(C)n1-c1ccc(Br)cc1 | inactive |
| CC(C)C(=O)COc1c2occc2cc2ccc(=O)oc12 | inactive |
| C=CCNC(=S)N/N=C/c1ccc(-c2cc(Cl)ccc2Cl)o1 | inactive |

| SMILES | Potency |
| --- | --- |
| CCOC(=O)N1CCN(Cc2c(F)cccc2F)CC1 | inactive |
| CCOc1ccc(N(CC(=O)Nc2cccnc2)S(=O)(=O)c2ccc(C)cc2)cc1 | inactive |
| Cc1cccnc1NC(=S)Nc1ccc(Br)cc1Cl | inactive |
| O=C(CNCc1ccccc1Cl)Nc1ccc2c(c1)OCCO2 | inactive |
| COc1ccc(N(CC(=O)N2CCCC2)S(C)(=O)=O)cc1 | inactive |
| Cc1nc(C)c(CC(=O)N/N=C/c2ccc(O)cc2)c(=O)[nH]1 | inactive |
| O=C1NC(c2ccc(-c3ccccc3[N+](=O)[O-])o2)C(C(=O)c2ccc(F)cc2)C(O)(C(F)(F)F)N1 (stereo not drawn) | inactive |
| COc1ccc(N(C(=O)CCl)C(C)(C(=O)Nc2c(C)cccc2C)c2ccccn2)cc1 (stereo not drawn) | inactive |
| Cc1ccccc1NS(=O)(=O)c1ccc2oc(=O)ccc2c1 | inactive |
| CCN(CC)CCC(=O)N1c2ccccc2Sc2ccc(NC(=O)OC)cc21 | inactive |
| FC(F)(F)c1cnc(N2CCSCC2)c(Cl)c1 | inactive |
| CCn1nnnc1SCC(=O)Nc1nc2ccc(OC)cc2s1 | inactive |
| O=C(CN1CCN(Cc2ccccc2)CC1)c1ccc(Br)cc1 | inactive |
| Cc1cc(C)n(-c2nc(NC(C)C)nc(NC(C)C)n2)n1 | inactive |
| CCNC(=S)NNc1nncc2ccccc12 | inactive |
| O=C(NCCOc1cccnc1)C1CCC(=O)N(Cc2ccccc2F)C1 (stereo not drawn) | inactive |
| CCN1CCN(C(=S)NC(=O)c2cccc(Br)c2)CC1 | inactive |
| CC(=O)N(c1ccccc1)C(C)c1nc(C#N)c(C#N)nc1C (stereo not drawn) | inactive |
| CN(Cc1ccccc1)C(=O)CN1C(=O)c2ccccc2C1=O | inactive |
| FC(F)(F)c1nc2ccccc2nc1N/N=C\c1ccccc1 | inactive |
| COCCNC(=S)NN=C1CCC(c2ccccc2)CC1 (stereo not drawn) | inactive |
